PubChem BioAssay (Tox21)
Results filed as inconclusive are left out. Calls of active or inactive are those of the source. Unless noted, calls come from the whole dose curve; as a rule, active = well fitted curve in the direction sought with a large enough effect in the repeat runs; inconclusive = weak or mixed curves; inactive = flat fitted curve, though single readings scatter.

Columns and labels:
[1] = qHTS assay to test for compound auto fluorescence at 535 nm (green) in HEK293 cells (AID 720680)
[2] = qHTS assay to test for compound auto fluorescence at 460 nm (blue) in HEK293 cell free culture (AID 720681)
Outline: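 Test compounds were pinned into cell-free culture medium (DMEM with 10% FBS) and fluorescence was read directly at Ex/Em 405/460 nm. Signals were expressed as fluorescence equivalents of triamterene, with DMSO vehicle as control.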

[3] = qHTS assay to test for compound auto fluorescence at 535 nm (green) in HEK293 cell free culture (AID 720682)
Outline: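 Each library compound, or DMSO control, is added by pintool to medium alone, comprising DMEM and 10% FBS. Emission at 535 nm following 485 nm excitation is quantified against fluorescein.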

[4] = qHTS assay to test for compound auto fluorescence at 590 nm (red) in HEK293 cell free culture (AID 720683)
Outline: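 Tox21 10K library compounds were pinned into cell-free DMEM with 10% FBS and fluorescence was read at excitation 540 nm. Activity is expressed as Rose Bengal sodium equivalency.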

[5] = qHTS assay to test for compound auto fluorescence at 590 nm (red) in HepG2 cell free culture (AID 720684)
Outline: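 Measured in medium alone (MEM containing 10% FBS) following pintool addition of compound; emission at 590 nm with 540 nm excitation, referenced to Rose Bengal sodium.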

[6] = qHTS assay to test for compound auto fluorescence at 460 nm (blue) in HepG2 cell free culture (AID 720685)
Outline: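 Compound (23 nL) or DMSO pinned into cell-free MEM with 10% FBS; blue fluorescence read at 405/460 nm excitation/emission, expressed as auto-fluorescence equivalency to triamterene.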

[7] = qHTS assay to test for compound auto fluorescence at 535 nm (green) in HepG2 cell free culture (AID 720686)
[8] = qHTS assay to test for compound auto fluorescence at 460 nm (blue) in HepG2 cells (AID 720687)
Outline: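 Cells (2,000/well in MEM with 10% FBS) attached overnight at 37 C, then were exposed to compound or DMSO for 1 hr at 37 C, 5% CO2. Fluorescence read at Ex/Em 405/460 nm, expressed as triamterene-equivalent signal.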

[9] = target: Glucocorticoid receptor (Homo sapiens) (UniProt P04150); assay: qHTS assay to identify small molecule agonists of the glucocorticoid receptor (GR) signaling pathway (AID 720691; active = well fitted activation curve with a large enough effect in the signal ratio in the repeat runs, not every such curve was filed as active; the % refers to the signal ratio)
Outline: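 GR-bla HeLa cells carrying a GRE-driven beta-lactamase reporter, exposed to compounds for 18 h at 37 C. Reporter activation read as fluorescence after 2 h with LiveBLAzer B/G FRET substrate at room temperature.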

[10] = target: Glucocorticoid receptor (Homo sapiens) (UniProt P04150); assay: qHTS assay to identify small molecule antagonists of the glucocorticoid receptor (GR) signaling pathway (AID 720692; active = well fitted inhibition curve with a large enough effect in the signal ratio in the repeat runs, not every such curve was filed as active; the % refers to the signal ratio)
Outline: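 GR-bla HeLa cells carrying a GRE-driven beta-lactamase reporter received compound after 4 h plating, then dexamethasone (5 nM final). After 18 h at 37C, the FRET substrate was loaded for 2 h at room temperature and fluorescence read.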

Measured: Potency

Sequence of Glucocorticoid receptor (Homo sapiens) (P04150 whole entry, looked up): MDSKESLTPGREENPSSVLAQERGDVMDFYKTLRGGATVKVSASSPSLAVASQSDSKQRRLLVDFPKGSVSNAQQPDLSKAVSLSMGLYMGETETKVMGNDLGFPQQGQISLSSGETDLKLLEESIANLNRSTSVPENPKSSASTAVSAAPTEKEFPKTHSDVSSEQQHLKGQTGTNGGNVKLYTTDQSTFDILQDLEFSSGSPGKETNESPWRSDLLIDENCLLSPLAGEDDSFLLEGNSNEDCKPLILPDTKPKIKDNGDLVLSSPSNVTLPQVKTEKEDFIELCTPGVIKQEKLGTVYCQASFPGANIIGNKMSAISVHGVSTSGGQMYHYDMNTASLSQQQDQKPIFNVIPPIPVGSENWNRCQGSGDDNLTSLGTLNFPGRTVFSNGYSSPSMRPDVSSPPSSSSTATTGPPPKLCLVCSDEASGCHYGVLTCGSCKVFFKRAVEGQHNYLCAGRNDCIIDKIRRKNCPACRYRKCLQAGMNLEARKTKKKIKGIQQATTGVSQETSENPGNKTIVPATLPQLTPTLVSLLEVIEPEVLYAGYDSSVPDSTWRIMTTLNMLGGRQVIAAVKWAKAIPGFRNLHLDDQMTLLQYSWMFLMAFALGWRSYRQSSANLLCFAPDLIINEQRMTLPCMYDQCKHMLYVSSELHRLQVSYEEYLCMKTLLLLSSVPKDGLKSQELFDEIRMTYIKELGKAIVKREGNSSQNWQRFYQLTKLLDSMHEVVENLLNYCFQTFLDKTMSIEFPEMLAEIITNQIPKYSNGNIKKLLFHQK

CCN(CC)C(=O)C(C)Oc1cccc2ccccc12 (stereo unspecified)
not listed: [9] | [10]
inactive: all other assays above

CNC(=O)CSP(=S)(OC)OC
not listed: [9] | [10]
inactive: all other assays above

CC(C)(c1ccccc1)c1ccc(O)c(C(C)(C)c2ccccc2)c1
not listed: [9] | [10]
inactive: all other assays above

O=C1Nc2ccc(Cl)cc2C(c2ccccc2)=NC1O (stereo unspecified)
not listed: [9] | [10]
inactive: all other assays above

CC(C)(O)C(=O)Nc1ccc([N+](=O)[O-])c(C(F)(F)F)c1
not listed: [9] | [10]
inactive: all other assays above

COP(=S)(OC)Oc1ccc(Sc2ccc(OP(=S)(OC)OC)cc2)cc1
not listed: [9] | [10]
inactive: all other assays above

CCC[CH2][Sn]([Cl])([Cl])[CH2]CCC
not listed: [9] | [10]
inactive: all other assays above

Oc1ccc(Cl)cc1Cc1ccccc1
not listed: [9] | [10]
inactive: all other assays above

CN(C)P(=O)(N(C)C)N(C)C
not listed: [9] | [10]
inactive: all other assays above

Nc1ccc2ccccc2c1
not listed: [9] | [10]
inactive: all other assays above

CC(C)(c1ccccc1)c1ccc(O)cc1
not listed: [9] | [10]
inactive: all other assays above

c1ccc2c(c1)Nc1ccccc1S2
not listed: [9] | [10]
inactive: all other assays above

C[C@]12CC[C@H]3[C@@H](CCC4=CC(=O)CC[C@@H]43)[C@@H]1CC[C@@H]2O
not listed: [9] | [10]
inactive: all other assays above

CCOP(=S)(OCC)SCSC(C)(C)C
not listed: [9] | [10]
inactive: all other assays above

C[N+](C)(C)CC(=O)O
not listed: [9] | [10]
inactive: all other assays above

CS(=O)(=O)NC(=O)c1cc(Oc2ccc(C(F)(F)F)cc2Cl)ccc1[N+](=O)[O-]
not listed: [9] | [10]
inactive: all other assays above

Cc1cc(Cl)ccc1N=CN(C)C
not listed: [9] | [10]
inactive: all other assays above

O=S(=O)(O)C(F)(F)C(F)(F)C(F)(F)C(F)(F)C(F)(F)C(F)(F)C(F)(F)C(F)(F)F
not listed: [9] | [10]
inactive: all other assays above

O=C1C(Cl)=C(Cl)C(=O)c2ccccc21
not listed: [9] | [10]
inactive: all other assays above

CSc1nc(NC(C)C)nc(NC(C)C)n1
not listed: [9] | [10]
inactive: all other assays above

CCC(=O)Nc1ccc(Cl)c(Cl)c1
not listed: [9] | [10]
inactive: all other assays above

CCC1(c2ccc(N)cc2)CCC(=O)NC1=O (stereo unspecified)
not listed: [10]
inactive: all other assays above

Brc1ccc(Br)cc1
not listed: [10]
inactive: all other assays above

COP(=S)(OC)SCn1nnc2ccccc2c1=O
not listed: [9] | [10]
inactive: all other assays above

CCOP(=O)(O)OCC (tested in a mixture with another compound)
not listed: [9] | [10]
inactive: all other assays above

COc1ccc(C=O)cc1OC
not listed: [9] | [10]
inactive: all other assays above

CCCCOCC1CO1 (stereo unspecified)
not listed: [10]
inactive: all other assays above

O=[N+]([O-])c1ccc(Cl)c([N+](=O)[O-])c1
not listed: [9] | [10]
inactive: all other assays above

Clc1cccc(C(Cl)(Cl)Cl)n1
not listed: [9] | [10]
inactive: all other assays above

N#Cc1nn(-c2c(Cl)cc(C(F)(F)F)cc2Cl)c(N)c1S(=O)C(F)(F)F (stereo unspecified)
not listed: [10]
inactive: all other assays above

CC(C)=CC1C(C(=O)OCN2C(=O)C3=C(CCCC3)C2=O)C1(C)C (stereo unspecified)
not listed: [10]
inactive: all other assays above

CC(C)(O)C#N
not listed: [9] | [10]
inactive: all other assays above

CCC[CH2][Sn]([Cl])([CH2]CCC)[CH2]CCC
not listed: [9] | [10]
inactive: all other assays above

NN=C(N)N
not listed: [9] | [10]
inactive: all other assays above

Nc1ccc([N+](=O)[O-])cc1N
not listed: [9] | [10]
inactive: all other assays above

CCOS(=O)(=O)OCC
not listed: [10]
inactive: all other assays above

N#Cc1c(Cl)c(Cl)c(Cl)c(C#N)c1Cl
not listed: [9] | [10]
inactive: all other assays above

NC(=O)CN1CCCC1=O
not listed: [10]
inactive: all other assays above

Oc1ccc(Cl)cc1Cl
not listed: [10]
inactive: all other assays above

C[N+](C)(C)C
not listed: [7] | [9] | [10]
inactive: all other assays above

CC(C)CON=O
not listed: [10]
inactive: all other assays above

Cc1ccc(N=CN(C)C=Nc2ccc(C)cc2C)c(C)c1
not listed: [10]
inactive: all other assays above

CNC(=S)S
inactive: all assays above

Cc1cccc(N=Nc2ccc(N(C)C)cc2)c1
not listed: [10]
inactive: all other assays above

N#CCCCCC#N
inactive: all assays above

COP(=O)(NC(C)=O)SC (stereo unspecified)
inactive: all assays above

CCCCOC(=O)COC(=O)c1ccccc1C(=O)OCCCC
not listed: [10]
inactive: all other assays above

ClC(Cl)(Cl)Br
not listed: [10]
inactive: all other assays above

CCNCC
not listed: [10]
inactive: all other assays above

CC1=C(C(=O)Nc2ccccc2)SCCO1
inactive: all assays above

CN(C)c1ccccc1
not listed: [10]
inactive: all other assays above

COP(=S)(OC)Oc1ccc(S(=O)(=O)N(C)C)cc1
not listed: [10]
inactive: all other assays above

N#CC(c1ccccc1)c1ccccc1
inactive: all assays above

O=P(OCCCl)(OCCCl)OCCCl
not listed: [10]
inactive: all other assays above

Cc1ccc([N+](=O)[O-])cc1
not listed: [10]
inactive: all other assays above

[CH3][Sn]([Cl])([Cl])[Cl]
not listed: [10]
inactive: all other assays above
